{
  "source": "PubChem BioAssay AID1346428",
  "about": "(National Center for Advancing Translational Sciences (NCATS), 2018)",
  "note": "Hit rate of the full screen: of about 48,000 compounds, about 1,200 (2.5%) were called active. Inconclusive results (about 2%) are left out. The full list was thinned out, with actives kept by preference. A number with no mark means an inactive call.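 The calls were made as follows: active = activation of at least 60% and not above a set upper limit (about 1 call in 100 departs from these limits); inconclusive = activation of 40% to 60%, or above that upper limit; inactive = activation under 40%.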",
  "data": [
    {"target": "Probable G-protein coupled receptor 32 (Homo sapiens) (UniProt O75388)", "sequence (O75388 whole entry, looked up)": "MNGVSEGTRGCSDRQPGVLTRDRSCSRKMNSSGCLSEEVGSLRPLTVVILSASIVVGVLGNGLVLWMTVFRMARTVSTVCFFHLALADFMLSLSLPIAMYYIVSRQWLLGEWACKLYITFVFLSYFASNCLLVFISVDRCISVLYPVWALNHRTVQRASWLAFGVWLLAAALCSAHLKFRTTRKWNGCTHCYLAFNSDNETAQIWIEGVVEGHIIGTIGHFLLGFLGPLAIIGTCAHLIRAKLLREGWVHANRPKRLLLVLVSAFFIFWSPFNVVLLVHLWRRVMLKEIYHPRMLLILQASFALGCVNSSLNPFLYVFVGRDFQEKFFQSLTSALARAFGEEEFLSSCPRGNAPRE", "assay": "qHTS for Agonists of Human Resolvin D1 Receptor DRV1", "conditions": "CHO-K1 GPR32 beta-arrestin PathHunter luminescence, 90 min; at 76.9 µM; stronger effect = higher value; zero percent set by DMSO-only wells", "excerpt": "Endogenous resolution of inflammation is known to be transduced through various GPCRs and their natural mediators of lipid nature. Resolvin D1 (RvD1) is one of the active players in resolution of acute inflammation through regulation of anti-inflammatory pathways; it is known to enhance phagocytosis of human macrophages, limits neutrophils infiltration, etc. […] The search for GPR32-activating small molecules with anti-inflammatory effects similar to its natural omega-3 derivative ligand in order to use them as research tools for further studies of inflammation and its resolution was the goal of this screening project. For primary screening assay, we used CHO-K1 GPR32 beta-arrestin cell line (DiscoveRx, #93-0321C2A) and the PathHunter(R) beta-Arrestin Assay (DiscoveRx) which measures recruitment of beta-arrestin to the GPR32 and generates chemiluminescent signal. These engineered cells stably transfected with GPR32 co-express GPR32-fused small 42-amino acid fragment of beta-Gal called ProLinktrade mark, and […] -tagged beta-Arrestin fusion protein. When GPR32 is activated by a ligand, it stimulates binding of beta -Arrestin to ProLink-tagged GPR32, and two parts of beta-Gal complement forming a functional enzyme. Upon substrate (PathHunter(R) Detection reagent) addition, beta-Gal hydrolyzes it and generates a chemiluminescent signal.\nThe cells were thawed and plated in thawing media containing F-12 HAM (Invitrogen, #11765-054), 10% FBS (Invitrogen, #10082), 1x Glutamine, and 1x Pen/Strep onto the 175-mm flask for 24 hours. Then, thawing media was replaced with Growth media which contains 800microg/mL Geneticin (Invitrogen, #10131) and 300microg/mL Hygromycin B (Invitrogen, #10687) in addition to described above. For the assay, the cells were harvested at ~80% confluent stage with Cell Dissociation buffer (Gibco, #13151), and seeded at 2,500 cells/ 3microL/well in assay media (PathHunter(R) Cell Plating Reagent, DiscoverX, #93-0563R1B) using MultiDrop Combi dispenser (Thermo Scientific, Logan, UT) onto white solid bottom tissue culture-treated 1536-well plates (Greiner # 789173-F) and allowed to attach overnight at 37 degrees C, 95% humidity, 5% CO2, . Next, 23nL/well of compound solutions in DMSO were added with a Pin Tool (Kalypsis, San Diego, CA) to the assay plates. As the basal control (EC0), 23 nL/well of DMSO was used on each plate. The cells were incubated in the presence of compounds or DMSO for 90 minutes at 37 degrees C, 5% CO2. Subsequently, 1.5microL/well of PathHunter(R) Detection Reagent prepared per the manufacturer's instructions was added to the assay plates with BioRAPTR FRDtrade mark dispenser (Beckman Coulter, San Francisco, CA) and incubated for 1 hour at ambient temperature prior to the measurement of the luminescent signal on ViewLux(R) uHTS Microplate Imager (Perkin Elmer, Waltham, MA).", "values": [
      {"smiles": "Cc1ccc(C)c(Oc2c(C(F)(F)F)oc3c(CN4CCN(C)CC4)c(O)ccc3c2=O)c1", "activation": "-14.3%"},
      {"smiles": "CC(=O)c1ccc(N2CCN(C3C(=O)c4ccccc4N3C(C)=O)CC2)cc1", "note": "(stereo not drawn)", "activation": "-28.3%"},
      {"smiles": "CCc1cccc(CC)c1NC(=O)Cn1c(=O)c(-c2cc(C)ccc2NC(C)=O)nc2ccccc21", "activation": "-6.44%"},
      {"smiles": "COC(=O)c1ccc2c(c1)N(CC(=O)Nc1ccc(C)c(C)c1)C(=O)c1ccccc1S2", "activation": "-13.7%"},
      {"smiles": "CCCS(=O)(=O)c1ncc(Cl)c(C(=O)Nc2scc(-c3ccccc3)c2C(=O)OCC)n1", "activation": "97.2% (active)"},
      {"smiles": "Cc1ccccc1C(=O)NCc1nc(-c2ccc(Cl)cc2)no1", "activation": "-2.46%"},
      {"smiles": "Cn1c(=O)sc2cc(NS(=O)(=O)c3ccc(C(C)(C)C)cc3)ccc21", "activation": "-13.3%"},
      {"smiles": "Cn1nnnc1SCCNCc1ccc(Cl)c(Cl)c1", "activation": "-5.94%"},
      {"smiles": "O=C(c1cnn(-c2ccc(F)cc2)c1-n1cccc1)N1CCN(c2ccc(F)cc2)CC1", "activation": "19%"},
      {"smiles": "COc1ccc(CC(=O)Nc2ccc(-c3nc4ccccc4s3)c(C)c2)cc1", "activation": "27.8%"},
      {"smiles": "CCOC(=O)c1c(NC(=O)/C(C#N)=C/c2ccccc2)sc2c1CCC2", "activation": "13.3%"},
      {"smiles": "COc1ccc(Cl)cc1NC(=O)NCC1CCN(Cc2ccccc2F)CC1", "activation": "-10.4%"},
      {"smiles": "COc1ccc(NC(=O)Cn2c(=O)n(Cc3ccc(C(=O)NCc4ccccc4Cl)cc3)c(=O)c3ccccc32)cc1", "activation": "-4.2%"},
      {"smiles": "Oc1c(C(c2ccc(F)cc2)N2CCN(Cc3ccccc3)CC2)sc2nc(-c3ccco3)nn12", "note": "(stereo not drawn)", "activation": "64.8% (active)"},
      {"smiles": "CCOCCCNC(=O)c1cn(CC)c2ccc(S(=O)(=O)N3CCc4ccccc4C3)cc2c1=O", "activation": "3.07%"},
      {"smiles": "CCOc1ccc(-c2n[nH]c3c2C(c2ccccc2OC)N(c2ccc(Br)cc2)C3=O)cc1", "note": "(stereo not drawn)", "activation": "-5.97%"},
      {"smiles": "COc1ccc(C)cc1Nc1nc2ccccc2c2nnc(C)n12", "activation": "9.83%"},
      {"smiles": "Cc1ccc2cccc(NC(=O)C(C)Oc3ccc(C)c(C)c3)c2n1", "note": "(stereo not drawn)", "activation": "-2.89%"},
      {"smiles": "Cc1nnc(SCc2cc(=O)c3cc(F)ccc3[nH]2)n1C", "activation": "-15.5%"},
      {"smiles": "O=C(CC1Oc2ccc(Cl)cc2NC1=O)NCc1ccccc1", "note": "(stereo not drawn)", "activation": "-14.9%"},
      {"smiles": "Cc1cccc(-n2ncc(C(=O)N3CCc4ccccc4C3)c2C2CCN(C(=O)OC(C)(C)C)CC2)c1", "activation": "-17.8%"},
      {"smiles": "COC(=O)c1ccc(NC(=O)CCc2c(C)nc3c(c(C)nn3-c3ccc(C)cc3)c2C)cc1", "activation": "-18.2%"},
      {"smiles": "CCc1nn(CCCN2CCN(c3cccc(Cl)c3)CC2)c(=O)n1CCOc1ccccc1", "activation": "89.4% (active)"},
      {"smiles": "Cc1cccc(Nc2cc(C)nc(-n3nc(C)cc3C)n2)c1", "activation": "-20.8%"},
      {"smiles": "COc1ccc(-c2noc(CSc3nc4ccc(C)cc4[nH]3)n2)cc1", "activation": "23.5%"},
      {"smiles": "Cc1cc(F)ccc1NS(=O)(=O)c1ccc(-n2cccn2)cc1", "activation": "106% (active)"},
      {"smiles": "Cc1ccc(N(CC(=O)Nc2cc(C)cc(C)c2)S(=O)(=O)c2cccc3nonc23)cc1", "activation": "-3.71%"},
      {"smiles": "CCC(=O)N1CCc2cc(Br)cc(S(=O)(=O)CCC(=O)N3CCN(c4ccc(F)cc4)CC3)c21", "activation": "1.23%"},
      {"smiles": "CCOc1cccc(NC(=O)CSc2ncc(-c3ccc(Cl)cc3)[nH]2)c1", "activation": "-15.1%"},
      {"smiles": "COc1cccc(CNC(=O)Cc2csc3nc(-c4ccccc4)cn23)c1", "activation": "-4.88%"},
      {"smiles": "O=C(Nc1nnc(C2CC(=O)N(c3ccc(Cl)cc3)C2)s1)c1ccco1", "note": "(stereo not drawn)", "activation": "-14.5%"},
      {"smiles": "CCN(CCCNC(=O)CSc1cc(=O)n(C)c2cc(Cl)ccc12)c1cccc(C)c1", "activation": "3.23%"},
      {"smiles": "Cc1ccc(C)c(N2CCN(C(=O)Cn3nc(C)c4sc5ccccc5c4c3=O)CC2)c1", "activation": "-8.71%"},
      {"smiles": "O=c1c2ccccc2n(Cc2cccc(Cl)c2)c(=O)n1Cc1ccccc1", "activation": "-10.4%"},
      {"smiles": "CCc1cccc(NC(=O)c2cc(-c3ccccc3)n[nH]2)c1", "activation": "-0.275%"},
      {"smiles": "CCOc1ccc(NC(=O)c2cnn(-c3ccccc3)c2-n2cccc2)cc1", "activation": "-6.74%"},
      {"smiles": "O=C(CCS(=O)(=O)c1cc(Br)cc2c1N(C(=O)C1CC1)CC2)Nc1ccc(C(F)(F)F)cc1", "activation": "-8.56%"},
      {"smiles": "CCN(CCCNC(=O)c1cc2cc3cc(OC)ccc3nc2s1)c1ccccc1", "activation": "-15.5%"},
      {"smiles": "COc1cccc(C(=O)NC2(C(F)(F)F)C(=O)Nc3c2c(=O)[nH]c(=O)n3-c2ccc(C)cc2)c1", "note": "(stereo not drawn)", "activation": "-5.74%"},
      {"smiles": "CCOc1ccccc1NC(=O)Cn1c(=O)n(Cc2ccccc2)c(=O)c2c(C)c(C(=O)N(C)C)sc21", "activation": "-24.5%"},
      {"smiles": "Cc1ccc(Oc2c(C(F)(F)F)oc3c(CN4CCCCC4)c(O)ccc3c2=O)cc1", "activation": "-34.2%"},
      {"smiles": "CC1CCCN(Cc2c(O)ccc3c(=O)c(Oc4ccc(C(C)(C)C)cc4)c(C(F)(F)F)oc23)C1", "note": "(stereo not drawn)", "activation": "64.7% (active)"},
      {"smiles": "Cc1oc2ccc(O)c(CN3CCOCC3)c2c1C(=O)Nc1cccc(Cl)c1C", "activation": "18.4%"},
      {"smiles": "CCOc1cc(C2c3c(-c4ccc(Br)cc4)n[nH]c3C(=O)N2c2ccc(Cl)cc2)ccc1O", "note": "(stereo not drawn)", "activation": "85.1% (active)"},
      {"smiles": "CN(CC(=O)Nc1cccc(C(F)(F)F)c1)S(=O)(=O)c1cccs1", "activation": "67.5% (active)"},
      {"smiles": "CC1=C(c2ccc(C)cc2)S(=O)(=O)NC1=NCCCN1CCN(c2cc(C)ccc2C)CC1", "activation": "84.3% (active)"},
      {"smiles": "CCOC(=O)c1ccc(NC(=O)C2CCN(S(=O)(=O)c3ccc4c(c3)CCCC(=O)N4)CC2)cc1", "activation": "68.9% (active)"},
      {"smiles": "CCCCN(CCCC)CCC(O)c1cc2c(Cl)cc(Cl)cc2c2cc(C(F)(F)F)ccc12", "note": "(stereo not drawn)", "activation": "98.9% (active)"},
      {"smiles": "COc1ccccc1N1CCN(CCCNC(=O)c2cnn(-c3ccccc3Cl)c2C2CCN(C(=O)OC(C)(C)C)CC2)CC1", "activation": "-18.9%"},
      {"smiles": "CCOC(=O)C(Cc1ccccc1)NC(=O)CCc1c(C)nc2c(c(C)nn2-c2ccc(C)c(C)c2)c1C", "note": "(stereo not drawn)", "activation": "-3.74%"},
      {"smiles": "CCc1nc2c(cnn2-c2ccc(C)cc2)c(=O)n1-c1ccc(C)cc1", "activation": "-4.43%"},
      {"smiles": "O=C(O)CCCc1ccccc1", "activation": "6.7%"},
      {"smiles": "Cc1cccc(N2CCN(C(=O)c3cnc(N4CCCC4)nc3C)CC2)c1C", "activation": "36.6%"}
    ]}
  ]
}
